RORgamma inh: inhibitors of mouse ROR gamma transcriptional activity; P51450; Drosophila S2 Gal4-RORgamma UAS-luciferase reporter, 20 h; Potency, µM (titrated, usually from 53.6 µM), actives largely listed as inhibitors; hit rate 5.4% among 310,000; AID 2551; also: nearly all actives have a fitted effect of over 60% in size
Target sequence (P51450 whole entry, looked up, the tested form may be a part): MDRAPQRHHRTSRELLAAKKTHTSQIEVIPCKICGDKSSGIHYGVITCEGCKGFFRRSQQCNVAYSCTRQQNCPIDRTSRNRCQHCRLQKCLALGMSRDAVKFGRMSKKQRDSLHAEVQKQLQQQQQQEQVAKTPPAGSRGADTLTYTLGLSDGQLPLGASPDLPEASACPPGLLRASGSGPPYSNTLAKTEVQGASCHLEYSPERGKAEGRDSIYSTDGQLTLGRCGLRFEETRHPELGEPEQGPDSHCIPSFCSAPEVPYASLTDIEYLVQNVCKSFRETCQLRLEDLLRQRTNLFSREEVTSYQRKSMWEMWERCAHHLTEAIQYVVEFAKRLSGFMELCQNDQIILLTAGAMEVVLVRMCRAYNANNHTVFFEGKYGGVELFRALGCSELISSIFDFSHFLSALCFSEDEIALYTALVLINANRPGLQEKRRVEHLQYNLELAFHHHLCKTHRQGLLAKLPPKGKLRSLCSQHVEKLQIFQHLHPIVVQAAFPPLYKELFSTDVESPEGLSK
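Luciferase reporter read in Schneider cells carrying Gal4-RORγ (mouse) and UAS-Photinus luciferase; cells given compound 1 h before 700 uM copper sulfate induction, then incubated 20 h at ambient temperature.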
TDP1 cell CPT: growth inhibition of DT40 Tdp1-/-;hTDP1 cells with camptothecin (screen for TDP1 inhibitors); chicken DT40 Tdp1-/-;hTDP1 cells + 20 nM CPT, ATP luminescence, 48 h; Potency, µM (top dose mostly 46.2 µM), hits mostly inhibitors; hit rate 12% among 420,000; AID 686979; also: nearly all actives have a fitted effect of over 55% in size
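Chicken DT40 Tdp1-/- cells stably complemented with human TDP1 were seeded at 400 cells/well in medium containing 20 nM camptothecin, exposed to pin-transferred compounds, and grown at 37 °C for at least 48 hr. Viability was read as ATP luminescence.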
DT40 TDP1 no CPT: qHTS for Inhibitors of human tyrosyl-DNA phosphodiesterase 1 (TDP1): qHTS in cells in absence of CPT | Potency, µM (highest dose often 46.2 µM), most hits filed as inhibitors | AID 686978, 2013 | DT40 Tdp1-/- hTDP1 cells, no CPT, ATP luminescence, 48 h | hit rate 15% among 420,000; also: nearly all actives have a fitted effect of over 55% in size
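Stably hTDP1-transfected Tdp1-null chicken DT40 cells were treated with library compounds minus camptothecin and grown for at least 48 hr at 37 °C, after which cellular ATP was quantified by luminescence.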
Gal4-VP16 FLuc: counter-screen for ROR gamma inhibitors: Gal4-VP16 reporter; Drosophila S2 Gal4-VP16 UAS-luciferase, luminescence, 20 h; Potency, µM (highest dose often 53.6 µM), actives largely listed as inhibitors; hit rate 3.5% among 310,000; AID 2546;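 also: Gal4-VP16 expression switched on by copper sulfate through the metallothionein promoter; nearly all actives have a fitted effect of over 50% in size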
TDP1 block: inhibitors of human tyrosyl-DNA phosphodiesterase TDP1. hit rate 0.28% among 350,000. AID 485290. Potency, µM (series often up to 130 µM), actives largely listed as inhibitors. recombinant TDP1, AlphaScreen DNA substrate cleavage. Q9NUW8; also: nearly all actives have a fitted effect of over 40% in size
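Recombinant E. coli-expressed Tdp1 (1 nM) preincubated with compound 15 min at RT, then 5'-biotin/3'-phosphotyrosine-FITC DNA substrate (15 nM) added for 5 min. AlphaScreen beads (10 ug/ml) added, 10 min RT; tyrosine-FITC cleavage read as signal loss.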
Numbers stand for hits; – = inactive; ? = inconclusive; · = no result given; [ ] = another dose, or the depositor's remark. This is a sample that favours compounds with a hit; in the whole collection about 19% have one here. Calls follow the shape of the dose curve; as a rule, active = well fitted curve in the direction sought with a large enough effect; inconclusive = small, poorly fitted or top-dose-only effect, or another doubt; inactive = no such curve, though single readings can be large; an effect the other way counts as inactive or inconclusive.

SMILES	RORgamma inh	TDP1 cell CPT	DT40 TDP1 no CPT	Gal4-VP16 FLuc	TDP1 block
CC(C)(C)c1ccc(C(=O)NC(=S)N2CCCC2)cc1	0.71µM	–	?	0.89µM	–
O=C(Nc1ccc(N2CCOCC2)cc1)c1cn2ccccc2n1	–	13µM	10.3µM	–	–
COc1ccc(Cl)cc1/C=C/c1ccc2cccc(O)c2n1	0.891µM	20.6µM	?	0.794µM	·
COC(=O)c1sccc1NC(=O)c1cccc(F)c1	·	–	–	·	·
Cc1ccc(Cl)cc1Nc1nc(N2CCOCC2)nc(N2CCOCC2)n1	–	?	?	–	–
CCC(=O)Nc1ccc(/C(C)=N\NC(=O)c2ccc(OC)cc2)cc1	–	–	–	–	–
O=C(N/N=C/c1c[nH]c2ccccc12)c1ccccc1	·	–	–	·	–
Cn1cnc2c(=O)oc3ccc(S(=O)(=O)N4CCN(c5ccccc5)CC4)cc3c21	·	–	–	·	–
O=C(/C=C/c1ccco1)Nc1ccccc1N1CCCC1	?	?	?	–	–
Cc1ccccc1OCC(=O)NNC(=O)Cn1[nH]c(=O)c2ccccc2c1=O	·	8.2µM	?	·	–
COc1ccc(-c2nc(CSCC(=O)N3CCN(c4ccccc4)CC3)c(C)o2)cc1	·	10µM	10µM	·	–
COc1ccc(Br)cc1CN1C(=O)c2ccccc2C1C(=O)NC1CCCCCC1 (configuration not stated)	·	?	–	·	–
Cc1[nH]c2ccccc2c1C1(O)C(=O)N(Cc2ccccc2)c2ccc(Br)cc21 (configuration not stated)	·	4.1µM	4.6µM	·	–
O=C1c2ccccc2C(=O)N1c1cccc(-c2nc3ccccc3o2)c1	–	–	–	–	–
Cc1ccc(S(=O)(=O)NCCC(=O)NNC(=O)c2ccccc2O)cc1C	·	?	?	·	–
Cc1cc(C(=O)N/N=C\c2cc(C(C)(C)C)ccc2O)n[nH]1	2.2µM	21µM	3.3µM	5.6µM	–
O=C(c1cccc(F)c1)N1CCC2(CC1)CN(c1ccccn1)C2	–	14.6µM	?	–	·
CCOc1cc(CNC(=O)C2CCN(c3nc4ccccc4[nH]3)CC2)cc(OCC)c1OCC	·	21µM	16µM	·	–
CC(C)(C)Nc1nc(C(N)=O)nc(N2CCOCC2)n1	–	?	?	–	–
Cc1ccccc1CNc1ncnc2cc(Cl)ccc12	–	–	?	–	·
CS(=O)(=O)Nc1ccc(C(=O)Nc2cccc([N+](=O)[O-])c2)cc1	–	–	–	–	·
CC(=O)CCCCn1c(=O)c2c(ncn2C)n(C)c1=O	–	–	–	–	–
O=C(Nc1nc2ccsc2c(=O)s1)c1ccc(F)cc1Cl	–	–	–	–	·
COc1ccccc1N1CCN(C(=O)/C=C/c2ccccc2)CC1	–	?	16µM	–	–
COc1ccc(OC)c(NS(=O)(=O)c2ccc(Br)s2)c1	–	16µM	18µM	–	–
SMILES	RORgamma inh	TDP1 cell CPT	DT40 TDP1 no CPT	Gal4-VP16 FLuc	TDP1 block
CCOc1ccc(N2CC(C(=O)Nc3cccc(C)c3C)CC2=O)cc1 (configuration not stated)	–	–	–	–	–
CCc1ccc2[nH]cc(C(=O)OCCOC)c(=O)c2c1	–	?	23µM	–	–
Clc1ccc(Cn2ccc3ccccc32)cn1	–	–	–	–	–
COC(=O)CNC(=O)COC(=O)c1cc(F)c(F)cc1Cl	–	–	–	–	–
COC(=O)c1c(NC(=O)CS(=O)(=O)c2ccc(C)cc2)sc2c1CCCC2	·	?	16µM	·	–
COc1cc(NC(=O)COC(=O)[C@@H]2CCCN2S(=O)(=O)c2ccc(Cl)cc2)cc(OC)c1OC	–	–	–	–	–
O=C1C=C(Nc2ccccc2)CC(c2ccccc2)C1 (configuration not stated)	–	–	?	–	–
CC(=O)c1cc2ccc(O)cc2oc1=O	–	–	–	–	–
FC(F)(F)c1cnc(NNC(=S)Nc2cccnc2)c(Cl)c1	12.6µM	?	20.6µM	?	–
Cc1ccc(C(C)C)c(OCC(=O)Nc2ccc(O)c(-c3nc4cc(Cl)ccc4o3)c2)c1	·	–	–	·	–[12.3 µM]
O=C(Oc1ccc(OC(=O)c2ccco2)c(S(=O)(=O)c2ccc(Br)cc2)c1)c1ccco1	?	–	?	?	–
CCOC(=O)C1=CCN(S(=O)(=O)c2ccccc2C)C1c1cccc(F)c1 (configuration not stated)	·	?	16µM	·	·
CN(C)CCCNC(=O)C[C@H]1C[C@H](C(=O)N2CCCCC2)[C@@]2(CCc3ccccc3)c3[nH]c4cc(-c5ccco5)ccc4c3CCN2C1=O	·	?	?	·	–
c1ccc(-c2noc(-c3ccc4c(c3)OCO4)n2)cc1	–	–	–	–	–
CCOC(=O)c1c(NC(=O)COC(=O)CNC(=O)c2ccco2)sc(C)c1C	–	5.8µM	?	–	–
Cc1ccc2cc(CCNS(=O)(=O)c3ccc(Br)cc3)c(=O)[nH]c2c1C	–	?	23µM	–	–
C#C[C@]1(OC(C)=O)CC[C@H]2[C@@H]3CCC4=C/C(=N/O)CC[C@@H]4[C@H]3CC[C@@]21CC	?	?	19µM	?	·
Cc1ccc(NC(=O)C2COc3ccccc3O2)cc1S(=O)(=O)N1CCOCC1 (configuration not stated)	·	?	?	·	–
COc1cccc(/C=C/C(=O)OCC(=O)NCc2ccc3c(c2)OCO3)c1	·	–	?	·	–
COc1cc(C(=O)NC(=S)Nc2ccc(Cl)cn2)cc(OC)c1OC	5µM	?	?	11µM	–
COc1cccc(NCc2cc(=O)oc3cc(-c4ccccc4)c(O)cc23)c1	?	?	18µM	?	–
CCC(=O)Nc1cc(-c2cc3ccccc3oc2=O)ccc1OC	–	–	?	–	?
CCc1cccc(NC(=O)C2CCN(S(=O)(=O)c3cccc(-c4noc(C)n4)c3)CC2)c1	·	?	20.6µM	·	–
Cn1c(NC(=O)c2ccc(F)cc2)c(-c2cccs2)c(=O)c2ccccc21	–	?	?	–	–

Compound activity (PubChem)
